Structures can show the parent of a compound that is named as a salt. The whole screen tested about 2,100 compounds, of which about 180 (8.6%) showed an effect of 50% or more. The sample holds strong results, similar compounds and a random draw of the others, so the mix is not that of the screen.
These molecules were tested on MOLM1 and UCSD/AML1 (averaged) (assay: cell viability relative to DMSO control (POC); higher = less growth inhibition). Settings: 1 µM; 72 h.
Procedure: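 Primary viability screen in the 3q26 EVI1-high AML cell lines MOLM1 and UCSD/AML1 (1.5e3 cells/well, 384-well), compounds at 1 uM for 72 h. ATP CellTiter-Glo read-out given as percent of viable cells over DMSO control (POC), averaged over duplicates. DMSO was the negative control and 5 uM etoposide the positive control. This mapping covers the MicroSource Spectrum and Selleck anticancer libraries (drug names).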
`C[C@H](NC(=O)Cc1cc(F)cc(F)c1)C(=O)N[C@H](C(=O)OC(C)(C)C)c1ccccc1` was tested, and the cell viability was 76.1%.
`COc1cc(OC)c2c(OC)c(-c3ccc4c(c3)OCO4)c(=O)oc2c1` gave a cell viability of 101%.
`COc1cc(OC)c2c(c1)OC(c1ccccc1)CC2=O` (configuration not stated) was tested, and the cell viability was 105%.
`COc1cc2c3cc1Oc1cc(ccc1O)C[C@@H]1c4c(cc(OC)c(O)c4Oc4ccc(cc4)C[C@@H]3N(C)CC2)CC[N+]1(C)C` was tested, and the cell viability was 100%.
`NC(=O)Nc1cc(-c2cccc(F)c2)sc1C(=O)N[C@H]1CCCNC1` showed a cell viability of 5.84%.
Work on `CC(=O)O[C@H]1C[C@@H](OC(C)=O)C(C)(C)C2CC(=O)[C@]3(C)C(CC[C@@]4(C)[C@H](C(=O)O)OC(=O)C5OC543)[C@]21C` (some centres not stated) yielded a cell viability of 89.8%.
`CC(=O)O[C@H]1C[C@@H](OC(C)=O)C(C)(C)[C@@H]2C[C@@H](OC(C)=O)[C@@]3(C)C4=CC(=O)O[C@@H](c5ccoc5)[C@]4(C)CC[C@@H]3[C@@]12C` showed a cell viability of 94.5%.
`COC1=CC(=O)C(O)=C/C1=C\C=C\c1ccccc1` gave a cell viability of 95%.
Work on `Cc1cc(O)cc(O)c1C(=O)O` yielded a cell viability of 115%.
`NCCC(=O)N[C@@H](Cc1c[nH]cn1)C(=O)O` was tested, and the cell viability was 89.7%.
`O=C(O)C1CC([C@@H]2CCCCN2)CN2CCCCC12` (some centres not stated) was tested, and the cell viability was 101%.
In the case of `CC(C)n1nc(-c2ccc3oc(N)nc3c2)c2c(N)ncnc21`, the cell viability was 21.6%.
For `CCN1CCN(Cc2ccc(-c3cc4c(N[C@H](C)c5ccccc5)ncnc4[nH]3)cc2)CC1`, the cell viability was 53.4%.
In the case of `COC(=O)c1c(C)c2c(c(C)c1O)OC(=O)c1c(C)c(Cl)c(O)c(Cl)c1O2`, the cell viability was 108%.
`O=C(Cc1cccs1)N[C@@H]1C(=O)N2C(C(=O)[O-])=C(C[n+]3ccccc3)CS[C@H]12` was tested, and the cell viability was 96.4%.
`COC1=CC(=O)C(C(=O)c2ccccc2)=CC1=O` showed a cell viability of 103%.
`C[C@]1(c2nc3c(C(N)=O)cccc3[nH]2)CCCN1` [ABT-888 (Veliparib)] was tested, and the cell viability was 101%.
Molecule `Cc1ccc(NC(=O)c2cccc(C(C)(C)C#N)c2)cc1Nc1ccc2ncn(C)c(=O)c2c1` has a cell viability of 42.7%.
Work on `Cc1ccc(C(=O)Nc2ccc(S(=O)(=O)O)c3cc(S(=O)(=O)O)cc(S(=O)(=O)O)c23)cc1NC(=O)c1cccc(NC(=O)Nc2cccc(C(=O)Nc3cc(C(=O)Nc4ccc(S(=O)(=O)O)c5cc(S(=O)(=O)O)cc(S(=O)(=O)O)c45)ccc3C)c2)c1` yielded a cell viability of 111%.
With `COC(=O)Nc1ccc(-c2nc(N3CCOCC3)c3cnn(C4CCN(C(=O)OC)CC4)c3n2)cc1` the cell viability was 25.9%.
`c1ccc2c(-c3cnn4cc(-c5ccc(N6CCNCC6)cc5)cnc34)ccnc2c1` was tested, and the cell viability was 37.8%.
Molecule `NC1(C(=O)O)CCCC1` has a cell viability of 93.7%.
Molecule `COc1cc(C(=O)NCc2ccc(OCCN(C)C)cc2)cc(OC)c1OC` has a cell viability of 97.1%.
Molecule `CN(C)Cc1c(C(=O)NCCOc2ccc(C(=O)NO)cc2)oc2ccccc12` has a cell viability of 1.01%.
`CC/C(=C(\c1ccccc1)c1ccc(OCCN(C)C)cc1)c1ccccc1` showed a cell viability of 105%.
`CC/C(=C(\c1ccccc1)c1ccc(OCCN(C)C)cc1)c1ccccc1` [Tamoxifen Citrate (Nolvadex)] showed a cell viability of 53.6%.
`C=CCSCC=C` gave a cell viability of 97.3%.
Work on `CCCc1cc(OC)c2c(c1)OCO2` yielded a cell viability of 90.2%.
`C[C@H](NC(=O)Cc1cc(F)cc(F)c1)C(=O)N[C@@H]1C(=O)N(C)c2ccccc2-c2ccccc21` gave a cell viability of 101%.
With `COc1c(C)c2c(c(O)c1C/C=C(\C)CCC(=O)O)C(=O)OC2` the cell viability was 44%.
In the case of `COc1c(C)c2c(c(O)c1C/C=C(\C)CCC(=O)O)C(=O)OC2` [Mycophenolic (Mycophenolate)], the cell viability was 42.4%.
Work on `COc1c(C)c2c(c(O)c1C/C=C(\C)CCC(=O)OCCN1CCOCC1)C(=O)OC2` [Mycophenolate mofetil (CellCept)] yielded a cell viability of 53%.
Work on `COC1=C(OC)C(=O)C(C/C=C(\C)CC/C=C(\C)CC/C=C(\C)CC/C=C(/C)CC/C=C(\C)CC/C=C(\C)CC/C=C(\C)CC/C=C(\C)CC/C=C(\C)CCC=C(C)C)=C(C)C1=O` yielded a cell viability of 85.7%.
`C=C[C@@]1(C)CC(=O)[C@@]2(O)[C@](C)(O1)[C@@H](O)[C@@H](O)C1C(C)(C)CC[C@H](O)[C@@]12C` (some centres not stated) gave a cell viability of 98.8%.
`COc1ccc(C(=O)O)c(O)c1OC` was tested, and the cell viability was 97.8%.
`COc1ccc([C@H]2COc3c(ccc(O)c3OC)C2)c(OC)c1O` showed a cell viability of 116%.
`CC(C=CC(=O)NO)=CC(C)C(=O)c1ccc(N(C)C)cc1` (configuration not stated) [Trichostatin A (TSA)] was tested, and the cell viability was 1.52%.
`O=C(Cn1ccnc1[N+](=O)[O-])NCCO` gave a cell viability of 94.5%.
With `Cc1csc(-c2nnc(Nc3ccc(Oc4ncccc4-c4ccnc(N)n4)cc3)c3ccccc23)c1` the cell viability was 51.5%.
`N=C1C=CC(=C(c2ccc(N)cc2)c2ccc(N)cc2)C=C1` was tested, and the cell viability was 82.5%.
For `CN(C)c1ccc(C(=C2C=CC(=[N+](C)C)C=C2)c2ccc(N(C)C)cc2)cc1`, the cell viability was 0.942%.
`CCCCCCCCCCCCCc1ccco1` gave a cell viability of 97.1%.
`C[C@H](CCC(=O)O)[C@H]1CC[C@H]2[C@@H]3CC[C@@H]4CCCC[C@]4(C)[C@H]3CC[C@]12C` was tested, and the cell viability was 98.9%.
`C[C@@H]1O[C@@H](O[C@H]2[C@H](O[C@H]3CC[C@@]4(C)[C@@H](CC[C@]5(C)[C@@H]4CC=C4[C@@H]6CC(C)(C)CC[C@]6(C(=O)O[C@@H]6O[C@H](CO[C@@H]7O[C@H](CO)[C@@H](O[C@@H]8O[C@@H](C)[C@H](O)[C@@H](O)[C@H]8O)[C@H](O)[C@H]7O)[C@@H](O)[C@H](O)[C@H]6O)CC[C@]45C)[C@]3(C)CO)OC[C@H](O)[C@@H]2O)[C@H](O)[C@H](O)[C@H]1O` showed a cell viability of 89.5%.
For `COCC[n+]1c2c(n(Cc3cnccn3)c1C)C(=O)c1ccccc1C2=O` [YM155 (Sepantronium Bromide)], the cell viability was 3.93%.
In the case of `CC(C)CCC[C@@H](C)[C@H]1CC[C@H]2[C@@H]3CC=C4CC(=O)CC[C@]4(C)[C@H]3CC[C@]12C`, the cell viability was 87.5%.
`COC(=O)c1c(OC)cc2c(c1C)Oc1c(Cl)c(O)c(Cl)c(C)c1C(=O)O2` was tested, and the cell viability was 107%.
With `OC(Cn1cncn1)(Cn1cncn1)c1ccc(F)cc1F` the cell viability was 95.1%.
Work on `Cc1c(NC(=O)OC[C@@H]2COCCN2)cn2ncnc(Nc3ccc4c(cnn4Cc4cccc(F)c4)c3)c12` yielded a cell viability of 119%.
For `C=C1C2CC[C@@]3(C)[C@H](c4ccoc4)OC(=O)C[C@]13O[C@H]1CC(=O)C(C)(C)[C@H](C(O)C(=O)OC)[C@@]21C` (some centres not stated), the cell viability was 99.4%.
`CC(C)C[C@H](NC(=O)CNC(=O)c1cc(Cl)ccc1Cl)B(O)O` [Ixazomib (MLN2238)] was tested, and the cell viability was 1.39%.
Work on `O=C(CNC(=O)c1ccc(Cl)cc1)NO` yielded a cell viability of 107%.
For `CC(C)C[C@H](NC(=O)CNC(=O)c1cc(Cl)ccc1Cl)B1OC(=O)C(CC(=O)O)(CC(=O)O)O1`, the cell viability was 1.16%.
`CC(=O)Oc1ccc2c(c1)CC[C@@H]1[C@@H]2CC[C@]2(C)[C@@H](OC(C)=O)CC[C@@H]12` showed a cell viability of 87.5%.
Work on `O=C(O)Cc1cc(I)c(Oc2cc(I)c(O)c(I)c2)c(I)c1` yielded a cell viability of 97.8%.
In the case of `CC(=O)O[C@@H]1C[C@H]2C(C)(C)C(=O)C=C[C@]2(C)[C@H]2CC[C@@]3(C)[C@H](c4ccoc4)OC(=O)[C@H]4O[C@]43[C@@]21C`, the cell viability was 82.8%.
Work on `COC1(C)CCC2OC2(C)CCC2C1CC2(C)C` (configuration not stated) yielded a cell viability of 102%.
`CC(C)=CCC[C@](C)(O)C1CC=C(C)CC1` (some centres not stated) showed a cell viability of 105%.
In the case of `COc1cc2nccc(Oc3ccc(NC(=O)Nc4cc(C)on4)c(Cl)c3)c2cc1OC` [Tivozanib (AV-951)], the cell viability was 31.8%.
`COc1cc2nccc(Oc3ccc(NC(=O)NC4CC4)c(Cl)c3)c2cc1C(N)=O` [E7080 (Lenvatinib)] showed a cell viability of 58%.
`O=C(Oc1cc(O)cc2c1C[C@@H](OC(=O)c1cc(O)c(O)c(O)c1)[C@@H](c1cc(O)c(O)c(O)c1)O2)c1cc(O)c(O)c(O)c1` gave a cell viability of 104%.
In the case of `Cc1cc(O)c(C=O)c2c1C(=O)Oc1c(COC(=O)/C=C/C(=O)O)c(O)c(C(=O)O)c(C)c1O2`, the cell viability was 104%.
Molecule `Cc1ccc2c(=O)c3cccc(CC(=O)O)c3oc2c1C` has a cell viability of 99.8%.
For `Cc1coc2c1C(=O)C(=O)c1c-2ccc2c1CCCC2(C)C`, the cell viability was 118%.
Work on `C=C[C@@H](C1=CC(=O)C(OC)=C(OC)C1=O)c1ccccc1` yielded a cell viability of 8.05%.
`C=CC(C1=CC(=O)C=CC1=O)c1ccccc1` (configuration not stated) showed a cell viability of 103%.
`C=CC(C1=CC(=O)C(OC)=CC1=O)c1ccccc1` (configuration not stated) gave a cell viability of 79.2%.
`CC1=C2C(O)C(=O)OC3CC4C(C)(C)C(=O)C=C[C@]4(C)C(CC1)[C@]23C` (some centres not stated) showed a cell viability of 89.3%.
Molecule `CCCS(=O)(=O)Nc1ccc(F)c(C(=O)c2c[nH]c3ncc(-c4ccc(Cl)cc4)cc23)c1F` [Vemurafenib (PLX4032)] has a cell viability of 114%.
`COc1ncc(-c2ccc3nccc(-c4ccnnc4)c3c2)cc1NS(=O)(=O)c1ccc(F)cc1F` showed a cell viability of 12.4%.
Work on `COc1ccc2c(C)cc(=O)oc2c1` yielded a cell viability of 110%.
`COC(=O)CC1C(C)(C)C(OC(C)=O)[C@@H]2[C@@H](OC(C)=O)[C@]34O[C@@]2(O)[C@]1(C)C3CC[C@]1(C)C4=CC(=O)O[C@H]1c1ccoc1` (some centres not stated) was tested, and the cell viability was 83.6%.
Work on `O=C(OCC(O)CO)c1ccccc1Nc1ccnc2cc(Cl)ccc12` (configuration not stated) yielded a cell viability of 104%.
In the case of `O=C(NOC[C@H](O)CO)c1ccc(F)c(F)c1Nc1ccc(I)cc1F`, the cell viability was 49.5%.
Work on `O=C(NOCC1CC1)c1ccc(F)c(F)c1Nc1ccc(I)cc1Cl` yielded a cell viability of 33.2%.
`NC(C(=O)O)C(O)C(=O)O` (stereo not drawn) [d,l-threo-3-HYDROXYASPARTIC ACID] gave a cell viability of 129%.
In the case of `CC(=O)OC1CCC2(C)C(=CCC3C2CCC2(C)C(C(C)CCCC(C)C)CCC32)C1` (configuration not stated), the cell viability was 97.3%.
Molecule `COc1cc(O)cc(OC)c1OC` has a cell viability of 95.9%.
With `COC(=O)/C(=C1/OC(=O)C(c2ccccc2)=C1O)c1ccccc1` the cell viability was 102%.
Work on `C[C@@H](N)[C@H]1CC[C@H](C(=O)Nc2ccncc2)CC1` yielded a cell viability of 102%.
`Cc1cc(Nc2cc(N3CCN(C)CC3)nc(/C=C/c3ccccc3)n2)n[nH]1` showed a cell viability of 19.9%.
`Cc1cc(Nc2cc(N3CCN(C)CC3)nc(Sc3ccc(NC(=O)C4CC4)cc3)n2)n[nH]1` [VX-680 (MK-0457, Tozasertib)] gave a cell viability of 22%.

From the supplement of paper PMC11150407
